Experimental data from PubChem BioAssay AID1159580 (chemical genetic matrix, 2015).
The campaign covered roughly 5,500 compounds. About 2,000 (36%) were called active. Not shown: some 18% with an inconclusive outcome. Rule as the data show it: active = normalized growth mostly below about 0.91 (no sharp cut-off); inconclusive = no clear call, values can overlap the other calls; inactive = mostly above about 0.92. The list shows a part of the results.

Assay: chemical genetic growth profiling, strain panel (AID 1159580);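 also: tested at 20 µM; growth read once vehicle control cultures reached saturation at 30 °C; 1 = growth at the plate median or of vehicle wells; lower values mean less growth of the strain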
Conditions: S. cerevisiae deletion strains, growth OD
[1] = locus YAR019C, strain CDC15, hits give low values
[2] = locus YBL105C, strain PKC1, hits give low values
[3] = locus YBR135W, strain CKS1, hits give low values
[4] = locus YBR136W, strain MEC1, hits give low values
[5] = locus YBR160W, strain CDC28, hits give low values
[6] = locus YDL017W, strain CDC7, hits give low values
[7] = locus YDL028C, strain MPS1, hits give low values
[8] = locus YDL101C, strain DUN1, hits give low values
[9] = locus YDL108W, strain KIN28, hits give low values
[10] = locus YDL132W, strain cdc53, hits give low values
[11] = locus YDL214C, strain PRR2, hits give low values
[12] = locus YDR052C, strain DBF4, hits give low values
[13] = locus YDR054C, strain cdc34, hits give low values
[14] = locus YDR226W, strain ADK1, hits give low values
[15] = locus YDR477W, strain SNF1, hits give low values
[16] = locus YER123W, strain YCK3, hits give low values
[17] = locus YER133W, strain GLC7, hits give low values
[18] = locus YFL009W, strain cdc4, hits give low values
[19] = locus YFL029C, strain CAK1, hits give low values
[20] = locus YFR003C, strain YPI1, hits give low values
[21] = locus YFR019W, strain FAB1, hits give low values
[22] = locus YFR028C, strain CDC14, hits give low values
[23] = locus YGR040W, strain KSS1, hits give low values
[24] = locus YGR052W, strain FMP48, hits give low values
[25] = locus YGR092W, strain DBF2, hits give low values
[26] = locus YHR030C, strain SLT2, hits give low values
[27] = locus YHR079C, strain IRE1, hits give low values
[28] = locus YHR082C, strain KSP1, hits give low values
[29] = locus YHR205W, strain SCH9, hits give low values
[30] = locus YIL147C, strain SLN1, hits give low values
[31] = locus YJL095W, strain BCK1, hits give low values
[32] = locus YJL128C, strain PBS2, hits give low values
[33] = locus YJL157C, strain FAR1, hits give low values
[34] = locus YJR016C, strain ILV3, hits give low values
[35] = locus YJR066W, strain TOR1 (second series), hits give low values
[36] = locus YJR066W, strain TOR1, hits give low values
[37] = locus YKL048C, strain ELM1, hits give low values
[38] = locus YKL067W, strain YNK1, hits give low values
[39] = locus YKL101W, strain HSL1, hits give low values
[40] = locus YKL193C, strain SDS22, hits give low values
[41] = locus YKL203C, strain TOR2, hits give low values
[42] = locus YLR113W, strain HOG1, hits give low values
[43] = locus YLR133W, strain CKI1, hits give low values
[44] = locus YLR403W, strain SFP1, hits give low values
[45] = locus YML070W, strain DAK1, hits give low values
[46] = locus YMR001C, strain CDC5, hits give low values
[47] = locus YMR205C, strain PFK2 (second series), hits give low values
[48] = locus YMR277W, strain FCP1, hits give low values
[49] = locus YNL006W, strain LST8, hits give low values
[50] = locus YNL020C, strain ARK1, hits give low values
[51] = locus YNL161W, strain CBK1, hits give low values
[52] = locus YNL183C, strain NPR1, hits give low values
[53] = locus YNL207W, strain RIO2, hits give low values
[54] = locus YNL222W, strain SSU72, hits give low values
[55] = locus YNL307C, strain MCK1 (second series), hits give low values
[56] = locus YOL078W, strain AVO1, hits give low values
[57] = locus YOL136C, strain PFK27, hits give low values
[58] = locus YOR061W, strain CKA2, hits give low values
[59] = locus YOR119C, strain RIO1, hits give low values
[60] = locus YOR231W, strain MKK1, hits give low values
[61] = locus YOR329C, strain SCD5, hits give low values
[62] = locus YPL031C, strain PHO85, hits give low values
[63] = locus YPL153C, strain RAD53, hits give low values
[64] = locus YPL204W, strain HRR25, hits give low values
[65] = locus YPL209C, strain IPL1, hits give low values
[66] = locus YPL256C, strain CLN2, hits give low values
[67] = locus YPR025C, strain CCL1, hits give low values
[68] = locus YPR106W, strain ISR1, hits give low values
[69] = locus YPR111W, strain DBF20, hits give low values
[70] = strain NNK1, hits give low values
[71] = strain TSCII, hits give low values
[72] = locus YAL013W, strain DEP1, hits give low values
[73] = locus YBR229C, strain ROT2, hits give low values
[74] = locus YDR150W, strain NUM1, hits give low values
[75] = locus YEL061C, strain CIN8, hits give low values
[76] = locus YGR078C, strain PAC10, hits give low values
[77] = locus YHR087W, strain rtc3, hits give low values
[78] = locus YJR043C, strain POL32, hits give low values
[79] = locus YJR075W, strain HOC1, hits give low values
[80] = locus YLR039C, strain RIC1, hits give low values
[81] = locus YLR058C, strain SHM2 (second series), hits give low values
[82] = locus YLR085C, strain ARP6, hits give low values
[83] = locus YLR262C, strain YPT6, hits give low values
[84] = locus YML094W, strain GIM5, hits give low values
[85] = locus YMR219W, strain ESC1, hits give low values
[86] = locus YMR263W, strain SAP30, hits give low values
[87] = locus YNL153C, strain GIM3, hits give low values
[88] = locus YNL298W, strain CLA4 (second series), hits give low values
[89] = locus YNL322C, strain KRE1, hits give low values
[90] = locus YNR030W, strain Alg12, hits give low values
[91] = locus YPL055C, strain LGE1, hits give low values
[92] = locus YPL241C, strain CIN2, hits give low values
[93] = locus YPR135W, strain CTF4, hits give low values

Measured: normalized growth

Cc1c(Cl)cccc1NC(=S)N1CCCN(c2ccc(C(F)(F)F)cc2[N+](=O)[O-])CC1
inactive: [1] 0.991 | [2] 0.979 | [3] 0.992 | [4] 0.971 | [5] 0.994 | [6] 0.993 | [7] 0.995 | [8] 0.977 | [9] 0.978 | [10] 0.986 | [11] 0.971 | [12] 0.991 | [13] 0.976 | [14] 0.987 | [15] 0.983 | [16] 0.988 | [17] 0.969 | [18] 0.98 | [19] 0.994 | [20] 0.987 | [21] 0.957 | [22] 0.995 | [23] 0.98 | [24] 1.04 | [25] 0.964 | [27] 0.89 | [28] 1.06 | [29] 1 | [30] 0.989 | [31] 1.01 | [32] 0.942 | [33] 0.951 | [34] 0.982 | [35] 0.974 | [36] 1.02 | [37] 0.984 | [38] 0.974 | [39] 0.988 | [40] 0.995 | [41] 1.01 | [43] 0.955 | [44] 0.952 | [45] 0.992 | [46] 0.961 | [47] 0.979 | [48] 0.997 | [49] 0.982 | [50] 0.972 | [51] 0.979 | [52] 1.05 | [53] 0.982 | [54] 0.984 | [55] 0.964 | [56] 0.989 | [57] 0.965 | [58] 0.963 | [59] 1.05 | [60] 0.993 | [61] 0.981 | [62] 0.979 | [63] 1 | [64] 0.931 | [65] 0.99 | [66] 0.866 | [67] 0.99 | [68] 0.969 | [69] 0.956 | [70] 0.985 | [71] 0.981
active: [26] 0.842 | [42] 0.859

O=C(c1ccccc1)C1CCN(c2ccc(C(F)(F)F)cc2[N+](=O)[O-])CC1
inactive: [72] 0.995 | [73] 1.01 | [8] 0.995 | locus YDL134C, strain PPH21, hits give low values 1.01 | [74] 1 | [75] 1 | [76] 0.982 | [26] 1.02 | [77] 0.98 | [78] 1 | [79] 0.946 | [80] 1.02 | [81] 0.997 | [82] 0.953 | [83] 1.01 | [84] 1.01 | [85] 0.996 | [86] 0.998 | locus YMR307W, strain GAS1, hits give low values 0.991 | [87] 0.991 | [88] 1.02 | [89] 1.01 | [90] 1.04 | [91] 0.999 | [92] 0.931 | [93] 0.978

O=[N+]([O-])c1cc(C(F)(F)F)ccc1N1CCN(CCO)CC1
inactive: [72] 0.995 | [73] 0.987 | [8] 0.989 | [74] 1 | [75] 0.993 | [76] 0.977 | [26] 0.953 | [77] 1.03 | locus YJL187C, strain SWE1, hits give low values 1 | [78] 0.991 | [79] 0.986 | [80] 0.978 | [81] 0.982 | [82] 0.981 | [83] 0.97 | [84] 0.992 | [85] 0.997 | [86] 0.937 | [87] 0.99 | [88] 0.941 | [89] 0.982 | [90] 0.943 | locus YOL006C, strain TOP1, hits give low values 0.941 | [91] 1.03 | [92] 0.974 | [93] 0.893

Cc1c(Cl)cccc1NC(=S)N1CCCN(c2nc3ccc(Cl)cc3s2)CC1
inactive: [1] 0.977 | [2] 0.977 | [3] 0.983 | [4] 0.979 | [5] 0.978 | [6] 0.972 | [7] 0.978 | [8] 0.965 | [9] 0.983 | [10] 0.99 | [11] 0.97 | [12] 0.986 | [13] 0.975 | [14] 0.984 | [15] 0.933 | [16] 0.936 | [17] 0.941 | [18] 0.98 | [19] 0.968 | [20] 0.985 | [21] 1.01 | [22] 0.98 | [23] 0.937 | [24] 0.975 | [25] 0.722 | [27] 0.7 | [28] 1.06 | [29] 0.97 | [30] 0.981 | [31] 0.863 | [32] 0.957 | [33] 0.897 | [34] 0.978 | [35] 0.84 | [36] 0.947 | [37] 0.97 | [38] 0.947 | [39] 0.963 | [40] 0.978 | [41] 0.974 | [43] 0.941 | [44] 0.898 | [45] 0.972 | [46] 0.982 | [47] 0.971 | [48] 0.976 | [49] 0.963 | [50] 0.909 | [51] 0.986 | [52] 0.989 | [53] 0.976 | [54] 0.98 | [55] 0.951 | [56] 0.992 | [57] 0.942 | [58] 0.87 | [59] 0.974 | [60] 0.876 | [61] 0.974 | [62] 0.937 | [63] 0.908 | [64] 0.876 | [65] 0.978 | [67] 0.975 | [68] 0.981 | [69] 0.992 | [70] 0.984 | [71] 0.976
active: [26] 0.625 | [42] 0.794 | [66] 0.772
